Compound activity: PubChem, National Center for Advancing Translational Sciences (NCATS)
TDP1 cell CPT: growth inhibition of DT40 Tdp1-/-;hTDP1 cells with camptothecin (screen for TDP1 inhibitors). AID 686979. chicken DT40 Tdp1-/-;hTDP1 cells + 20 nM CPT, ATP luminescence, 48 h. Potency, µM (series often up to 46.2 µM), for the others: at the highest dose activity change, negative = growth inhibition, actives largely listed as inhibitors. hit rate 12% among 420,000; note: potency is the fitted concentration of half-maximal effect; % is set by controls: 0 for no effect and ±100 for the full control effect; nearly all actives have a fitted effect of over 55% in size
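Cell growth measured by CellTiter-Glo luminescence after a minimum 48 h, 37 C compound exposure with 20 nM CPT in Tdp1-knockout DT40 cells stably expressing hTDP1, seeded 400/well; qHTS titration format.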
IL1B secr inh: blocks inflammasome-driven IL-1 beta release. AID 743279. hit rate 4.7% among 360,000. activity change, % at 57.5 µM. THP-1 LPS/ATP IL-1B secretion, AlphaLISA, 16 h; active compounds read low; in the data active = activity change below about -50%; inconclusive = mostly about -30% to -49%; note: % is set by controls: 0 for no effect and ±100 for the full control effect
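Secreted IL-1B measured by AlphaLISA bead assay after 16 h compound exposure of THP-1 cells; compounds (final up to 57.5 uM) added 1 h before LPS (250 ng/mL) and ATP (1.25 mM) stimulation; lower signal means less secretion.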
TGFb SMAD3 inh: TGF-b pathway inhibition; HepG2 CAGA-GFP TGF-b/SMAD3 reporter, GFP fluorescence, 18 h; TGF-beta stimulated, 500 pg/mL final; Potency, µM (titrated, usually from 46.1 µM), inactives show at the top dose activity, negative = inhibition, hits mostly inhibitors; hit rate 1.2% among 410,000; AID 588855; note: potency is the fitted concentration of half-maximal effect; % is set by controls: 0 for no effect and ±100 for the full control effect; nearly all actives have a fitted effect of over 65% in size
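HEPG2 CAGA-GFP reporter cells (1000/well, DMEM with 1% FBS) received compounds, then recombinant TGF-beta at 500 pg/mL final for 18 hours at 37 degrees C. Per-cell GFP summed per well was normalised to unstimulated and stimulated DMSO controls before curve fitting.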
TDP1 block: blocks human tyrosyl-DNA phosphodiesterase 1. Potency, µM (top dose mostly 130 µM), inactives show at the top dose activity change, negative = inhibition, most hits filed as inhibitors. hit rate 0.28% among 350,000. Q9NUW8. recombinant TDP1, AlphaScreen DNA substrate cleavage; note: potency is the fitted concentration of half-maximal effect; % is set by controls: 0 for no effect and ±100 for the full control effect; nearly all actives have a fitted effect of over 40% in size
Target sequence (Q9NUW8 whole entry, looked up): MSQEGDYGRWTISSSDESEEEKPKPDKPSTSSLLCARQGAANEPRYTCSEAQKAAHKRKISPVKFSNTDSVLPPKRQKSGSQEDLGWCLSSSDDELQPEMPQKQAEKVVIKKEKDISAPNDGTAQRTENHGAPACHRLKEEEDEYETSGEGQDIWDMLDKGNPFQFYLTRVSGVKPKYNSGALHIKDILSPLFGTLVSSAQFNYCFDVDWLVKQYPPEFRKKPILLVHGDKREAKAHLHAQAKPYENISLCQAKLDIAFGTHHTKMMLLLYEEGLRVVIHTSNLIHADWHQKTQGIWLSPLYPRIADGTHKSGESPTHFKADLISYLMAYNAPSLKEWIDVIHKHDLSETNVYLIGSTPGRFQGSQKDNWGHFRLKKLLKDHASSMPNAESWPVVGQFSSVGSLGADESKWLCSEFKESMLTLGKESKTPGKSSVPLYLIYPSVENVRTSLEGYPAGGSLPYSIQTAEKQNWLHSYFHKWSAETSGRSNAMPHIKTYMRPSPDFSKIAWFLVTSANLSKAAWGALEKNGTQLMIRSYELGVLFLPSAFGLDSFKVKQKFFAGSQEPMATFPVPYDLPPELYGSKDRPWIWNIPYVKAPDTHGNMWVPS
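AlphaScreen read-out: signal falls as enzyme removes the 3' tyrosine-FITC from a 5'-biotinylated DNA oligo (15 nM, 5 min, RT). Enzyme was E. coli-made recombinant Tdp1 at 1 nM, exposed to compound for 15 min beforehand; beads 10 ug/ml, 10 min.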
HepG2 tox: kills HepG2 cells in TGF-b inhibitor counter-screen | HepG2 CAGA-GFP viability, ATP luminescence, 18 h | Potency, µM (doses to about 46.1 µM), for inactives: at the top dose activity change, negative = cytotoxicity, usual class: cytotoxic | hit rate 0.76% among 410,000 | AID 588856; note: potency is the fitted concentration of half-maximal effect
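HepG2 CAGA-GFP cells (1000/well, DMEM with 1% FBS) received compound, then TGF-beta at 500 pg/mL final, and were incubated 18 hours at 37 degrees C. Viability was read by CellTiter-Glo luminescence. Media-only wells were set as complete cell-killing and DMSO as no toxicity.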
DT40 TDP1 no CPT: qHTS for Inhibitors of human tyrosyl-DNA phosphodiesterase 1 (TDP1): qHTS in cells in absence of CPT; hit rate 15% among 420,000; Potency, µM (top dose mostly 46.2 µM), without a hit: at the top dose activity change, negative = growth inhibition, usual class: inhibitors; DT40 Tdp1-/- hTDP1 cells, no CPT, ATP luminescence, 48 h; note: potency is the fitted concentration of half-maximal effect; % is set by controls: 0 for no effect and ±100 for the full control effect; nearly all actives have a fitted effect of over 55% in size
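Cells were dispensed at 400 per well, compounds added by pin tool, plates incubated ≥48 hr at 37 °C, then CellTiter-Glo added for 30 min at room temperature before luminescence reading. Line: DT40 Tdp1-/- complemented with hTDP1; camptothecin omitted.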
An asterisk follows results filed as active; ? = inconclusive; nt = no result given; [ ] = dose if it differs, or a comment. This is a sample that favours compounds with a hit; in the whole collection about 18% have one here. Unless noted, calls come from the whole dose curve; as a rule, active = well fitted curve in the direction sought with a large enough effect; inconclusive = small, poorly fitted or top-dose-only effect, or another doubt; inactive = no such curve, though single readings can be large; an effect the other way counts as inactive or inconclusive.

SMILES	TDP1 cell CPT	IL1B secr inh	TGFb SMAD3 inh	TDP1 block	HepG2 tox	DT40 TDP1 no CPT
Clc1ccc(CSc2nnc(-c3ccccn3)n2Cc2ccco2)c(Cl)c1	?	-1	17%	6%	-18%	29µM*
CCCC[N+](CC#Cc1ccccc1)(CCCC)CCCS(=O)(=O)[O-]	-6%	11	-1%	-3%	-4%	-15%
COC1C(O)C(CO)OC1n1cnc2c(=O)[nH]c(N)nc21 (configuration not stated)	11%	nt	nt	3%	nt	6%
CC(NC(=O)NC(=O)c1ccc(Cl)cc1)c1ccccc1 (configuration not stated)	?	-9	-13%	2%	-33%	?
CCN(CC)C(=O)CN1C(=O)C(=O)c2ccccc21	-13%	10	-3%	-4%	-7%	0%
CCCC#Cc1ccc2c(c1)O[C@H](CN(C)C(=O)CC1CC1)[C@H](C)CN([C@@H](C)CO)S2(=O)=O	?	-14	-13%	nt	-31%	18µM*
CCOc1ccccc1CNC(=O)CSc1n[nH]c(-c2ccccc2Cl)n1	13µM*	nt	-8%	3%	-6%	23µM*
O=C(NCc1ccco1)C1CCN(C(=O)c2cc3sccc3n2Cc2ccc(F)cc2)CC1	?	?	?	-7%	-31%	?
CCCOc1ccc(F)cc1-c1cc(C(=O)NCc2ccccc2OC)[nH]n1	?	-19	5%	nt	-24%	?
COc1ccc(-c2ccc(-c3cc(=O)oc4cc(OC)c(OC)c(OC)c34)cc2)cc1OC	18µM*	17	-28%	2%[56.1 µM]	-17%	15µM*
CC(=O)Oc1cc2c(c(C)c1OC(C)=O)CC=C1[C@]3(C)CC[C@]4(C)CC[C@@](C)(C(=O)O)CC4[C@]3(C)CC[C@]12C (some centres not stated)	3.7µM*	nt	nt	7%	nt	4.6µM*
CCc1ccccc1NCC(=O)Nc1ccc(Cl)c(C(F)(F)F)c1	26µM*	nt	?	0%	-99%	16µM*
Cc1ccc(/C=N/NC(=O)CSc2nnc(-c3ccc(Cl)cc3)n2-c2ccc(Cl)cc2)o1	23µM*	-3	-3%	3%	2%	?
COc1cc(NC(=S)NCCCN2CCOCC2)c(OC)cc1Cl	0%	29	-9%	3%	3%	-9%
COc1ccc2[nH]c(=O)c(CN(Cc3ccc(C)cc3)Cc3nnnn3CC3CCCO3)cc2c1 (configuration not stated)	?	-11	10%	5%	-4%	?
COc1cc(C(=O)NNC(=O)c2ccc(NC(C)=O)cc2)cc(OC)c1OC	-9%	-8	3%	3%	-4%	-14%
O=C(O)c1ccc2c(c1)S(=O)(=O)c1cc(Cl)ccc1C2=O	-15%	15	?	1%	-10%	-13%
c1ccc2c(c1)[nH]c1c(N3CCSCC3)ncnc12	?	-8	-2%	1%	-24%	18µM*
Cc1cc(C)c(Cc2c(C)nc3c(C(=O)NCc4ccco4)cnn3c2C)c(C)c1	7.3µM*	-1	-14%	7%	-93%	8.2µM*
CCCCCCCNC(=O)C1(CC2CC(c3ccc(Cl)cc3)=NO2)CCN(C(=O)OC(C)(C)C)CC1 (configuration not stated)	?	-10	1%	nt	-11%	21µM*
O=C(Nc1ccc(Br)cc1)Nc1ccccc1F	15µM*	-66*	?	3%	-29%	15µM*
COc1cc(C(=O)Nc2ccc(N(C)C)cc2)cc(OC)c1OC	21µM*	-9	5%	7%	6%	?
Cc1cc(NC(=O)c2cc(-c3ccccc3C)nc3ccccc23)no1	?	26	-3%	8%	1%	21µM*
COc1ccccc1N1CCN(C(=O)c2sc3ncnc(N4CCN(c5ccccn5)CC4)c3c2C)CC1	4.6µM*	-75*	?	nt	0%	4.6µM*
COc1cc(OC)cc(-c2c(-c3cccs3)c3cc(-c4ccc5cc[nH]c5c4)ccc3n2C)c1	?	-10	1%	0%	-4%	13µM*
SMILES	TDP1 cell CPT	IL1B secr inh	TGFb SMAD3 inh	TDP1 block	HepG2 tox	DT40 TDP1 no CPT
CCCC[C@@H]1CNCCN1CCc1cccc2ccccc12	23µM*	?	?	-4%	-57%	18µM*
O=C(Nc1cccc(S(=O)(=O)N2CCOCC2)c1)c1ccc(N2CCCC2=O)cc1	-3%	-10	4%	1%	-1%	1%
CCNC(C(=O)c1c[nH]c2c(CC)cccc12)c1ccccc1 (configuration not stated)	?	-57*	-10%	4%	-24%	?
O=C1N(Cc2cccc(Cl)c2)C[C@@H]2C[C@@H](c3cccn3-c3nccs3)N3CCC[C@@]123	?	-82*	?	0%	-13%	16µM*
Cc1ccc(-c2nnc(SCC(=O)N/N=C/c3ccccc3C(=O)O)n2-c2ccc(C)cc2)cc1	-13%	-27	-5%	6%	-12%	5%
CCOc1ccccc1CNC(=O)c1ccc2c(c1)N(Cc1ccc(C)cc1)CCS2	18µM*	nt	nt	1%	-12%	9.2µM*
COc1ccccc1-c1c(C)nn2c(N3CCN(Cc4ccccc4)CC3)cc(C)nc12	?	-20	?	3%	-20%	?
CCN(CC(=O)Nc1ccccc1C(F)(F)F)C(=O)CCS(=O)(=O)c1ccc(Cl)cc1	?	-1	0%	nt	-2%	-30%
CS(=O)(=O)N1CCCCC1c1cc(C(=O)Nc2cccc(C#N)c2)no1 (configuration not stated)	-17%	-18	1%	nt	-18%	-16%
CO[C@H]1COC(=O)C/C=C\[C@@H](C)[C@H](OC)COC(=O)[C@H]2CCCN2C(=O)C/C=C\[C@@H]1C	nt	nt	nt	7%[21 µM]	nt	nt
Cc1cc(N2CCCC2=O)cc(C)c1S(=O)(=O)NCCOc1ccccc1	8.2µM*	?	-8%	-5%	-3%	?
COc1cccc(-c2nc(NCc3cccnc3)c3ccccc3n2)c1O	2%	34	-10%	nt	-13%	-21%
O=C(Cn1cc(SCc2ccc(F)cc2)c2ccccc21)N1CCCCCC1	?	nt	0%	-5%	-30%	?
COc1ccccc1CNS(=O)(=O)c1c(C)[nH]c(C)c1C(=O)N1CCCC1	1%	-7	8%	4%	-44%	21%
Cc1cc(NC(=O)c2cc(-c3ccc(Cl)cc3)on2)n(-c2ccccc2)n1	-19%	nt	-7%	5%	-2%	-19%
